PubChem BioAssay AID938 (National Center for Advancing Translational Sciences (NCATS), 2007)
Out of some 73,000 compounds screened, about 1,800 (2.5%) were called active. Where a call stands in place of a potency, no number is given. About 13% were inconclusive and are not listed. The sample holds actives, similar compounds and a random draw of the others, so the mix is not that of the screen. The call rests on the fitted dose curve; in most records, active means well fitted activation curve with a large enough effect; inconclusive means small, poorly fitted or top-dose-only effect; inactive means no such curve, though single readings can be large or run the other way.

experiment: qHTS Assay for Agonists of the Thyroid Stimulating Hormone Receptor: Activators of Intracellular cAMP Concentrations in Parental HEK 293; conditions: parental HEK293 CNG cAMP sensor, membrane potential fluorescence; series mostly up to 57.1 µM; further: nearly all actives have a fitted effect of over 55% in size
Outline: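 Parental HEK 293 cells stably expressing a modified CNG channel (no TSHR) report cAMP rise as membrane depolarization. Membrane potential dye with 100 uM RO 20-1724 was loaded for 60 min at room temperature, then compound added for 30 min; fluorescence read at 590 nm.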
Potency means the concentration at half of the fitted maximal effect.

Question: With `C/C(=C\C(=O)c1ccccc1)Nc1cccc(O)c1` as the compound, how does the activation read?
Answer: 5.02% [at 11.4 µM] (inactive)

Question: Which Potency does the source give for `O=C(CC1N=C2c3ccccc3N=C(SCc3ccccc3Cl)N2C1=O)NCc1ccco1` (stereo not drawn) here?
Answer: 15.8 µM (active)

Question: Which Potency does the source give for `O=C(NCc1ccco1)c1cc(-c2cccnc2)nc2ccc(Cl)cc12` here?
Answer: 31.6 µM (active)

Question: With `O=C(CSc1n[nH]c(-c2cccnc2)n1)Nc1ccnc2ccccc12` as the compound, how does the Potency read?
Answer: inactive

Question: Which Potency does the source give for `Cc1ccc(NC(=O)CSc2nnc(-c3cnccn3)n2Cc2ccco2)cc1C` here?
Answer: inactive

Question: With `CC(C)N(CCNC(=O)c1ccc(-n2c(=O)c(=O)[nH]c3ccccc32)cc1)C(C)C` as the compound, how does the Potency read?
Answer: inactive

Question: For `CCCC[C@@H]1C[C@H]1C(NC(=O)c1ccc(-c2ccccc2)cc1)c1ccc(-c2ccccc2)cc1` (stereo partly drawn), which Potency is on record?
Answer: inactive

Question: With `CN(Cc1ccco1)c1ncncc1-c1ccoc1` as the compound, how does the Potency read?
Answer: inactive

Question: With `O=C(CNCCO)NC12CC3CC(CC(C3)C1)C2` as the compound, how does the Potency read?
Answer: inactive

Question: With `CC(C)CC1(C(=O)NCc2ccccn2)C=CCN1C(=O)c1ccccc1` (stereo not drawn) as the compound, how does the Potency read?
Answer: 25.1 µM (active)

Question: Which activation does the source give for `C/C(CCN1CCCCc2nc(C)c(C)cc21)=N\O[C@@H](C)c1cn([C@@H]2COC[C@@H]2O)nn1` here?
Answer: 6.27% [at 11.4 µM] (inactive)

Question: With `COC(=O)[C@@]1(Cc2ccc(OC)cc2)[C@H]2c3cc(C(=O)N4CCCC4)n(Cc4ccc(OC(F)(F)F)cc4)c3C[C@H]2CN1C(=O)c1ccccc1` as the compound, how does the Potency read?
Answer: 2.51 µM (active)

Question: For `Cc1ccc(C(=O)Nc2nnc(-c3ccncc3)s2)o1`, which Potency is on record?
Answer: inactive

Question: Which Potency does the source give for `Cc1cc(/C=N/n2cnnc2)c(C)n1-c1ccc2ncccc2c1` here?
Answer: 3.98 µM (active)

Question: For `O=c1[nH][nH]c(=O)c2cc(N3CCCC3)ccc12`, which Potency is on record?
Answer: inactive

Question: Which Potency does the source give for `CCn1cc(C(=O)NCc2ccc3c(c2)OCO3)c2cc(OC)c(OC)cc2c1=O` here?
Answer: inactive

Question: With `COC(=O)c1c(NC(=O)CSc2nc3c(c(=O)n(C)c(=O)n3C)n2C(C)C)sc(C)c1C` as the compound, how does the Potency read?
Answer: inactive

Question: With `c1ccc2nc(C3=NCCN3)cnc2c1` as the compound, how does the Potency read?
Answer: inactive

Question: With `COc1ccc(C(C(O)C(=O)c2c[nH]c3ccccc23)N2CCN(c3ccccc3)CC2)cc1` (stereo not drawn) as the compound, how does the Potency read?
Answer: inactive

Question: For `O=C(Nc1cccnc1)c1ccc2c(c1)OCO2`, which Potency is on record?
Answer: inactive

Question: With `CC(Sc1nncn1C)C(=O)Nc1ccccc1-c1ccccc1` (stereo not drawn) as the compound, how does the Potency read?
Answer: inactive

Question: With `CN(C(=O)CSc1nnnn1-c1ccccc1)C1CCCCC1` as the compound, how does the Potency read?
Answer: inactive

Question: Which Potency does the source give for `c1ccc(CSc2nnc(-c3ccco3)c(-c3ccco3)n2)cc1` here?
Answer: inactive
